TDP1 cell noCPT: qHTS for Inhibitors of human tyrosyl-DNA phosphodiesterase 1 (TDP1): qHTS in cells in absence of CPT. DT40 Tdp1-/- hTDP1 cells, no CPT, ATP luminescence, 48 h. Potency, µM (titrated, usually from 46.2 µM), without a hit: at the top dose activity change, negative = growth inhibition, hits mostly inhibitors. 420,000 tested, 15% active. AID 686978, 2013; also: potency is read from the fitted curve at half-maximal effect; nearly all actives have a fitted effect of over 55% in size
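A cellular qHTS used chicken DT40 cells lacking endogenous Tdp1 but carrying stably transfected human TDP1. Compounds were applied without camptothecin, and cell growth kinetics were judged by ATP-dependent luminescence after ≥48 hr.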
Six1-Eya2 blk: blocks human Six1 binding to Eya2; AlphaScreen GST-Six1/His-Eya2 binding, biochemical; stronger effect = lower value; 360,000 tested, 0.56% active; activity change, % (test concentration not listed); in the data active = activity change below about -65%; inconclusive = mostly about -30% to -63%
Target sequence (O00167 whole entry, looked up): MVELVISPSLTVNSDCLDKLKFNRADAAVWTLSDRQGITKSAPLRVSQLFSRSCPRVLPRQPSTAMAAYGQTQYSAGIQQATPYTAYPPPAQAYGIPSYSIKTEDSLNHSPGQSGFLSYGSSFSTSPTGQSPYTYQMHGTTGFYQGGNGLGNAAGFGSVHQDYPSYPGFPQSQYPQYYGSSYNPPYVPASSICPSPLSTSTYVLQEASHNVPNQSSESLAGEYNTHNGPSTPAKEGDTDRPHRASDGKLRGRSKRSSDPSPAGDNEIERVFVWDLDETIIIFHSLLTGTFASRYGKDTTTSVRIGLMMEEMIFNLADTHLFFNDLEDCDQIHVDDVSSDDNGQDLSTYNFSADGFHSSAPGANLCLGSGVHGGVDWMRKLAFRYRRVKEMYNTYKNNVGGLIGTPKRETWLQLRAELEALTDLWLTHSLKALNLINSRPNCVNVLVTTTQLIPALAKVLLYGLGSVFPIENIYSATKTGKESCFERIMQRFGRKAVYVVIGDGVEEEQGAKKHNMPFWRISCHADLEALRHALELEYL
Target sequence (Q15475 whole entry, looked up): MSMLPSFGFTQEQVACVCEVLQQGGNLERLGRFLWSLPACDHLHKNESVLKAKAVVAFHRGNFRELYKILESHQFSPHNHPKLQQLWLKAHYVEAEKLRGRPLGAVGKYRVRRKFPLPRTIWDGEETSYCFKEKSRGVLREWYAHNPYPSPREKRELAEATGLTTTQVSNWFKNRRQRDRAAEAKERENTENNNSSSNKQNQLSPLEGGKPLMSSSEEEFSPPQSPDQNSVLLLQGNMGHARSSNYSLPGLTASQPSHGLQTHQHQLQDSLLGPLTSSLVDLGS
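AlphaScreen luminescence read after one hour at 37 °C in darkness. Pin-transferred compounds met GST-Six1 and His-Eya2 protein (5X stock 250 nM/500 nM) plus glutathione donor and Ni-chelate acceptor beads (5X, 50 ug/mL).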
IL1B secr inh: inflammasome signaling inhibition, IL-1 beta readout; THP-1 LPS/ATP IL-1B secretion, AlphaLISA, 16 h; stronger effect = lower value; activity change, % at 57.5 µM; 360,000 tested, 4.7% active; in the data active = activity change below about -50%; inconclusive = mostly about -30% to -49%
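THP-1 cells pretreated 1 hr with compounds (up to 57.5 uM final), then stimulated with LPS (250 ng/mL final) plus ATP (1.25 mM final); secreted IL-1B measured by AlphaLISA after 16 hr, decreased signal indicating inhibition.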
CtBP-E1A inh: blocks the CtBP interaction with E1A; AlphaScreen GST-E1A/His-CtBP binding, 1536-well; stronger effect = lower value; activity change, % (test concentration not listed); 340,000 tested, 0.49% active; AID 651724; in the data active = activity change below about -65%; inconclusive = mostly about -30% to -63%
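Homogeneous bead-based format: GST-tagged E1A captured on glutathione donor beads, His-tagged CtBP on nickel acceptor beads; compounds precede bead addition by 2 h at 37 °C.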
TDP1 inh: inhibitors of human tyrosyl-DNA phosphodiesterase TDP1; recombinant TDP1, AlphaScreen DNA substrate cleavage; Q9NUW8; AID 485290; Potency, µM (series often up to 130 µM), for inactives: top-dose activity change, negative = inhibition, hits mostly inhibitors; 350,000 tested, 0.28% active; also: potency is read from the fitted curve at half-maximal effect; nearly all actives have a fitted effect of over 40% in size
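Enzyme-compound mixtures sat 15 min at room temperature, followed by a 5 min reaction with 15 nM final substrate and 10 min with AlphaScreen beads. Recombinant human Tdp1 was used at 1 nM final.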
DT40 TDP1 CPT: growth inhibition of DT40 Tdp1-/-;hTDP1 cells with camptothecin (screen for TDP1 inhibitors). chicken DT40 Tdp1-/-;hTDP1 cells + 20 nM CPT, ATP luminescence, 48 h. Potency, µM (series often up to 46.2 µM), without a hit: top-dose activity change, negative = growth inhibition, most hits filed as inhibitors. 420,000 tested, 12% active; also: potency is read from the fitted curve at half-maximal effect; nearly all actives have a fitted effect of over 55% in size
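Chicken DT40 Tdp1-/- cells stably complemented with human TDP1 were seeded at 400 cells/well in medium containing 20 nM camptothecin, exposed to pin-transferred compounds, and grown at 37 °C for at least 48 hr. Viability was read as ATP luminescence.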
Numbers without * were called inactive; ? = inconclusive; . = not tested or not shown; ! = not confirmed by another sample; [ ] = remark or other dose. Most compounds without a hit are left out; they make up all but 18% or so of the library. Unless noted, calls follow the shape of the dose curve; as a rule, active = well fitted curve in the direction sought with a large enough effect; inconclusive = small, poorly fitted or top-dose-only effect, or another doubt; inactive = no such curve, though single readings can be large; an effect the other way counts as inactive or inconclusive. % is scaled to controls: 0 for no effect and ±100 for the full control effect.

SMILES | TDP1 cell noCPT | Six1-Eya2 blk | IL1B secr inh | CtBP-E1A inh | TDP1 inh | DT40 TDP1 CPT
CCOC(=O)c1c(-c2ccc(C)o2)csc1NC(=O)CN(C)CC(=O)Nc1ccc(C)cc1 | ? | -10 | 30 | 0 | 5% | ?
O=C(C[C@H]1C=C[C@H](NC(=O)c2ccccn2)[C@@H](CO)O1)NCc1cc(F)cc(F)c1 | -10% | 16 | -7 | -19 | . | -24%
Cc1cc2c(cc1C)-n1nnnc1C(N1CCN(CC(=O)N3CCCC3)CC1)C(=O)N2 (stereo not drawn) | -17% | 2 | 0 | 10 | . | -21%
CC(C)/C(O)=C1/C(=O)OC(c2ccoc2)[C@@]2(C)C(O)C(O)[C@@]34OC5(C)OC67CC(C)(C(O)[C@@]6(O)C(O)[C@@]3(O5)C12)C(CC(=O)O)[C@@]74C (stereo partly drawn) | -4% | . | . | . | -4%[56.1 µM] | 10%
COc1cc(/C=N/n2nnnc2N)ccc1OCC#N | -9% | -1 | -7 | . | . | 8%
COc1cc2cnc(-c3ccccc3)c(-c3ccc(C#N)cc3)c2cc1OC | 16µM* | -6 | -22 | -4 | 1% | ?
O=C(CCC1N=C2c3ccccc3N=C(SCC(=O)Nc3cccc(Cl)c3)N2C1=O)NCc1ccco1 (stereo not drawn) | ? | . | . | . | -2%[12.3 µM] | ?
CN(C)c1ccc(Nc2nc(N)c([N+](=O)[O-])c(N3CCOCC3)n2)cc1 | 26µM* | -29 | -87* | ? | 11% | ?
CCc1ccc(OCCCCCn2ccnc2)cc1 | 18µM* | 0 | -30 | 7 | . | ?
O=C(COc1ccccc1)NNc1nc2ccccc2s1 | -28% | -9 | 18 | -10 | . | ?
COc1ccc(C(C(=O)NC(C)(C)C)N(C(=O)CCC(=O)Nc2cc(C)on2)c2cc(C)cc(C)c2)cc1 (stereo not drawn) | 21µM* | -13 | -2 | -15 | 9% | ?
COc1ccccc1N1CCN(S(=O)(=O)CCNC(=O)C(C)Oc2ccccc2)CC1 (stereo not drawn) | ? | -15 | -6 | -3 | . | ?
C(=NN1CCCCCC1)c1ccc2ccccc2n1 | 16µM* | -12 | -4 | -11 | . | ?
Cn1c(COc2ccc(Cl)cc2)nnc1SCc1ncc(-c2ccccc2)o1 | 16µM* | -3 | -12 | -4 | 2% | ?
COc1ccc(NC(=O)c2cc(-c3ccco3)nc3ccccc23)cc1 | ? | 0 | 11 | 4 | . | -10%
O=C(CN(c1cccc(C(F)(F)F)c1)S(=O)(=O)c1ccc(Cl)c([N+](=O)[O-])c1)NCc1ccccc1Cl | 16µM* | -10 | -100* | -5 | 8% | 16µM*
CN1CCN(C(=O)c2ccc3c(c2)N(Cc2ccccc2F)C(=O)c2ccccc2S3=O)CC1 (stereo not drawn) | -38% | 2 | -1 | 1 | . | ?
CC[N+](CC)(CC)c1ccc(/C=C/c2ccc3ccccc3n2)cc1 | 0.071µM* | . | . | . | . | 0.089µM*
CC(C)(C)c1ccc(-c2csc(NC(=O)CN3C(=O)NC4(CCCCC4)C3=O)n2)cc1 | 9.2µM* | -1 | -16 | 1 | 4% | 10µM*
Cc1cccc(N2CCN(C(=O)c3cc4c(=O)n(C)c5ccccc5c4s3)CC2C)c1 (stereo not drawn) | 2.3µM* | . | . | . | -5% | ?
Cc1cccc(-n2cc(CN3CCCN(C=O)CC3)c(-c3cccc(F)c3)n2)c1 | ? | 0 | -11 | 0 | 0% | ?
Cc1cc(C)c(NC(=O)CN(C)CC(=O)Nc2cccc(S(=O)(=O)N(C)c3ccccc3)c2)c(C)c1 | 23µM* | 2 | ? | -5 | 2% | ?
CCC(=O)C1CCCN(C(=O)c2ccc(OC)c(OC3CCN(C(C)=O)CC3)c2)C1 (stereo not drawn) | 17% | 3 | 9 | 5 | 3% | 7%
CN(C)CCCN1C(=O)C(=O)/C(=C(/O)c2ccc(OCc3ccccc3)cc2)C1c1cccnc1 (stereo not drawn) | . | . | . | . | 4% | .
c1ccc(C[C@H]2CNCCN2CCCCC2CCCCC2)cc1 | ? | ? | -80* | -22 | -2% | ?
SMILES | TDP1 cell noCPT | Six1-Eya2 blk | IL1B secr inh | CtBP-E1A inh | TDP1 inh | DT40 TDP1 CPT
c1ccc(-c2noc(-c3ccncc3)n2)nc1 | ? | -2 | -5 | 9 | -2% | ?
COc1cccc(NC(=O)CN(C)C(=O)c2cn(-c3ccccc3)nc2-c2cccnc2)c1 | ? | -3 | 0 | 5 | 2% | ?
CCOC(=O)c1ccc(S(=O)(=O)NCCNCc2ccccc2)cc1 | ? | -15 | -76* | -24 | 0% | ?
CCOc1cccc(C2C=C(c3ccc4c(c3)OCO4)NC(c3ccccc3Cl)N2)c1O (stereo not drawn) | 11µM* | . | . | . | 3% | ?
O=C(O)c1cc2c(N3CCC(Cc4ccccc4)CC3)ncnc2s1 | 1% | 5 | 59 | -7 | 5% | 1%
O=C(CSc1oc(-c2ccccc2)nc1S(=O)(=O)c1ccc(Cl)cc1)c1ccccc1 | 18µM* | . | . | . | 6% | 15µM*
C=CC[C@@H](Cc1ccc(F)cc1)C(=O)OC[C@H]1CCCN1C(=O)[C@@H](CC=C)CC(=O)N[C@@H](CO)Cc1ccccc1 | 12µM* | -1 | -6 | -3 | -3% | 12µM*
CCOC(=O)c1cc(C)nnc1C(=O)OCC | -4% | 1 | -9 | 5 | . | 8%
O=C(CN1CCc2ccccc2C1)Nc1ccc(OC(F)(F)F)cc1 | -22% | 27 | -65* | 1 | . | 12%
COc1ccc(N(CC(=O)Nc2cc(C)ccc2OC)S(=O)(=O)c2c(C)noc2C)cc1 | ? | -6 | 43 | -1 | 4% | 23µM*
O=C(O)COc1ccccc1/C=N/NC(=O)CSc1nc2ccccc2c(=O)n1-c1ccccc1 | 4% | -4 | 10 | 0 | 3% | 27%
COc1ccccc1C1=NOC(Cn2c(NCCCO)nc3c2c(=O)n(C)c(=O)n3C)C1 (stereo not drawn) | ? | 2 | 19 | 0 | . | 4%
Cc1ccc(NC(=O)c2cnc(N3CCCCC3)c3ccccc23)c(C)c1 | -23% | . | . | . | 5% | ?
Cc1ccccc1NC(=O)CCc1c(C)nn(-c2ccc(N3CCCCC3)nn2)c1C | 21µM*! | 2 | 1 | -8 | 0% | 16µM*
Cc1ccc(-c2nnc(Cc3ccc([N+](=O)[O-])cc3)o2)cc1 | ? | -7 | -10 | -1 | 5% | -28%
CC1(c2ccccc2)CC(C)(C)N2C(=O)C3(C(C#N)=C(N)Oc4cc(O)ccc43)c3cccc1c32 (stereo not drawn) | ? | -15 | -51* | -19 | 10% | ?
COC(=O)/C(=C1/Oc2cc(C)oc(=O)c2S1)C(F)(F)F | 2.1µM* | ? | -102* | -83* | -2% | 2.3µM*

Screens (PubChem BioAssay)
